High-throughput results (PubChem)
hcDAF-12 act: H. contortus DAF-12 nuclear receptor activators, primary screen, cell-based, luminescence, HEK293, lit1-tk-luc reporter. HEK293 hcDAF-12 lit1-tk-luc reporter; 0% DMSO, 100% Δ7-dafachronic acid. activation, % at 6.8 µM. hit rate 1.4% among 370,000. AID 652067, 2013;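 active means activation above the mean of all tested compounds plus 3 SD, cut at about 5.5% in these data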
ssDAF-12 act: S. stercoralis DAF-12 nuclear receptor activators, primary screen, cell-based, luminescence, HEK293, GRIP1 co-expression, lit1-tk-luc; HEK293 ssDAF-12/GRIP1 lit1-tk-luc reporter; % of 3 µM dafachronic acid response; activation, % at 6.8 µM; hit rate 1% among 370,000;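 active means activation above the mean over all tested compounds plus 3 SD, cut at about 0.9% in these data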
DAX1 inh-1: DAX1 (NR0B1) inhibitors on StAR promoter, primary screen, cell-based, luminescence, SF-1 (NR5A1), full-length DAX-1; HEK293T StAR-luciferase reporter, SF-1/DAX-1 repression relief; inhibition, % at 6.8 µM; hit rate 1.1% among 370,000;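 active means inhibition above the mean over all tested compounds plus 3 SD, cut at about 3.6% in these data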;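 further: higher inhibition means more luminescence from relief of DAX-1 repression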
DAX1 inh-2: DAX1 (NR0B1) inhibitors, primary screen, cell-based, HEK293, Gal4-DAX1, luciferase luminescence; HEK293 Gal4-DAX1 luciferase reporter; hit rate 0.99% among 340,000; Nuclear receptor subfamily 0 group B member 1 (Homo sapiens), P51843; inhibition, % at 6.75 µM;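 active means inhibition above the mean over all tested compounds plus 3 SD, cut at about 4.2% in these data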;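 further: inhibition shows as a rise in luminescence from relieved DAX1 repression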
Target sequence (P51843 207-470 limits assumed): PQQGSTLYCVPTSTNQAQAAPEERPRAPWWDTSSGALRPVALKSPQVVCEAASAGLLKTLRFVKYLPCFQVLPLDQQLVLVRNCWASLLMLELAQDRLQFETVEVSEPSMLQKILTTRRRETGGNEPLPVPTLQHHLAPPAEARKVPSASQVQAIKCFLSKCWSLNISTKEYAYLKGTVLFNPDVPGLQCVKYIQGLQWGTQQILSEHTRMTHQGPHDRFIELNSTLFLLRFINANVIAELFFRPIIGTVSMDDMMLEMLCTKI
SMARCA2 activ: SMARCA2 (BRM) function activators, primary screen, cell-based, luminescence, high throughput; activation, % at 9.1 µM; hit rate 1% among 370,000; MG213 cells, MMTV-luciferase reporter, dexamethasone, overnight; in the data active means activation above about 7.8%
hgDAF12 agonist: H. glycines DAF-12 receptor agonists, primary screen, cell-based, luminescence, HEK293, GAL4 fusion, UAS-luciferase; Nuclear hormone receptor DAF-12 (Heterodera glycines), GAL4 fusion; HEK293 GAL4-hgDAF12 UAS-luciferase reporter, agonist luminescence; normalized to butyrate control; activation, % at 6.8 µM; hit rate 1.8% among 370,000; AID 687014, 2013;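 active means activation above a cutoff set at the mean of all screened compounds plus 3 SD, cut at about 10% in these data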
A number is an active result; – = inactive; · = no result given. Only some compounds are listed: those with a hit (about 4.8% of all), similar ones and a draw of the others.

SMILES	hcDAF-12 act	ssDAF-12 act	DAX1 inh-1	DAX1 inh-2	SMARCA2 activ	hgDAF12 agonist
O=C(CNCc1ccccn1)Nc1ccc([N+](=O)[O-])cc1C(=O)Nc1ccccc1F	–	–	–	–	–	–
O=C(CCS(=O)(=O)c1ccc(Br)cc1)N1CCN(c2ccccc2)CC1	–	–	–	–	–	–
O=C(CSc1nnc(NC(=O)c2ccc3c(c2)OCO3)s1)NCc1ccco1	5.9	–	–	–	–	12.7
O=C(CSc1ncccn1)Nc1cccc2ccccc12	6.2	–	–	–	–	–
O=C(CN1C(=O)c2ccccc2S1(=O)=O)NCc1c(F)cccc1F	–	–	–	4.9	–	–
CC(C)Oc1cccc(C2NC(=O)c3ccccc3O2)c1 (stereo not drawn)	–	–	–	4.7	–	–
CCOc1ccc(N(CC(=O)Nc2ccc(F)c(F)c2)S(=O)(=O)c2c(C)noc2C)cc1	–	–	–	4.4	–	–
COC(=O)[C@]12C[C@H](CC(=O)NCc3ccccc3)C(=O)N(CCc3ccc(OC)c(OC)c3)C1=C[C@H](C1CCCC1)O[C@@H]2C	–	–	–	·	–	–
COc1ccc([N+](=O)[O-])cc1NC(=S)NC(C)=O	–	–	–	8.8	–	–
O=C(CCc1nnc(CCCCc2ccccc2)o1)NCCC1CCCCO1 (stereo not drawn)	–	–	–	–	–	–
C[C@H](CO)N1C[C@H](C)[C@H](CN(C)S(=O)(=O)c2ccc(-n3cccn3)cc2)OCc2cnnn2CCCC1=O	–	–	–	–	–	–
CCc1ccccc1Nc1ccc(C(=O)O)cc1N	–	–	–	6.6	–	–
O=C(Nc1ncc(Cc2ccccc2)s1)C1COc2ccccc2O1 (stereo not drawn)	–	–	4.2	–	–	10.8
COc1ccc(S(=O)(=O)N2CCC(C(=O)N3CCOCC3)CC2)cc1	–	–	–	–	–	–
O=C(CN1C(=O)NC2(CCCCCC2)C1=O)c1ccc2c(c1)OCCO2	6.4	–	–	–	–	11
Cc1ccc(/C=C/c2nnc(-c3ccc(C)cc3)o2)cc1	–	–	–	–	–	–
COc1ccc(CNC(=O)CNC(=O)CNS(=O)(=O)c2ccc(C)c(C)c2)cc1	–	0.9	–	–	–	–
C/C=C/c1cccc(-c2nc(C(=O)N3CCOCC3)cc3c2[C@@H](CCO)N(C(=O)NC(C)C)C3)c1	–	–	–	·	–	–
Cc1cc2c(cc1C)CN(c1ccccc1)C2	–	–	–	–	–	12.5
CCOc1ccc(CCNC(=O)COC(=O)Cc2c[nH]c3ccccc23)cc1OCC	–	1.3	–	–	–	–
CC(C)NC(=O)C1(C)CCN1C(=O)c1ccccc1 (stereo not drawn)	–	–	–	·	–	–
Cc1cccc(C)c1NC(=O)CN(C)CC(=O)N1CC(=O)Nc2ccccc21	–	–	–	–	–	–
O=C(NN1C(=O)C2C3C=CC(C4CC34)C2C1=O)c1ccccc1Cl (stereo not drawn)	–	–	–	5.1	–	–
CCCC(=O)N1CCCC1(C)C(=O)NCCc1ccccn1 (stereo not drawn)	–	–	–	·	–	–
CCOC(=O)N1CCN(C(=O)C[C@H]2C[C@@]3(C(=O)OC)C(=C[C@H](C4CCCC4)O[C@@H]3C)N(Cc3ccc(Cl)cc3Cl)C2=O)CC1	–	–	–	·	–	–
COc1ccc2nc3oc(C(=O)N4CCC(C(N)=O)CC4)cc3cc2c1	–	–	–	–	–	–
CCC(CC)C(=O)N(C)c1c(C)nc2c(OCC=C(C)C)cccn12	–	–	–	·	–	–
CCn1cc(C(=O)NCCC(C)C)c(=O)c2cc(F)c(N3CCN(C(=O)c4ccco4)CC3)cc21	–	–	–	–	–	–
C=Cn1cc[n+](CC(=O)c2cccs2)c1	5.6	–	–	–	–	–
CC(=O)c1sc(-c2ccccc2)cc1N	–	–	–	·	–	–
